Screening results as filed in PubChem BioAssay.
AMA1-RON2 inh – qHTS for Inhibitors of AMA1-RON; Towards Development of Antimalarial Drug Lead: Primary Screen. AlphaScreen AMA1-biotinylated RON2 peptide binding. Potency, µM (titrated, usually from 58.2 µM), most hits filed as inhibitors. 360,000 tested, 0.2% active; also: nearly all actives have a fitted effect of over 45% in size
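AMA1 (3D7) with his tag at 25 nM final met compounds first, then biotinylated RON2 peptide at 25 nM; detection used donor plus acceptor beads, 10 µg/mL apiece, read by AlphaScreen after 30 min at room temperature.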
AmpC inh no detg – qHTS Inhibitors of AmpC Beta-Lactamase (assay without detergent); Potency, µM (highest dose often 57.1 µM), actives largely listed as inhibitors; 330,000 tested, 0.52% active; AmpC nitrocefin hydrolysis, absorbance 480 nm, 0.0001% Triton; also: nearly all actives have a fitted effect of over 20% in size
Target sequence (P00811 whole entry, looked up): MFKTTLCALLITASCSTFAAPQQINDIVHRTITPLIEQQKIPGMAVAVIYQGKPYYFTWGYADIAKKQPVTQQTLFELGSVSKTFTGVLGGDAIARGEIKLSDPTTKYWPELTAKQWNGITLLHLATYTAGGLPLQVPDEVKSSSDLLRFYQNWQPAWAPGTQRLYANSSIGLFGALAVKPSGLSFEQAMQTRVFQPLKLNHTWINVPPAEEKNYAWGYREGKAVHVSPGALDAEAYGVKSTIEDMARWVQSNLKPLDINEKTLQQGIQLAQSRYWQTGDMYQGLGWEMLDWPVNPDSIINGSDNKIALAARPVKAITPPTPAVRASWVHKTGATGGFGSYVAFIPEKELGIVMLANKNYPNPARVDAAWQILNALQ
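20 mM phosphate pH 7.0 + 0.01% (detergent screen) or 0.0001% Triton X-100; 5.3 nM AmpC reagent; cpd preinc 15 min RT; nitrocefin (800 uM stock) to start; A480 q20 s × 4 min; Activity was normalised to no-enzyme and no-compound control wells.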
AmpC inh detg – qHTS Inhibitors of AmpC Beta-Lactamase (assay with detergent); Potency, µM (series often up to 114 µM), usual class: inhibitors; P00811; 370,000 tested, 0.041% active; AmpC hydrolysis of nitrocefin, absorbance 480 nm, 0.01% Triton; AID 485294, 2010; also: nearly all actives have a fitted effect of over 25% in size
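20 mM phosphate pH 7.0 + 0.01% (detergent screen) or 0.0001% Triton X-100; 5.3 nM AmpC reagent; cpd preinc 15 min RT; nitrocefin (800 uM stock) to start; A480 q20 s × 4 min; Activity was normalised to no-enzyme and no-compound control wells.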
CHX counter – Cycloheximide Counterscreen for Small Molecule Inhibitors of Shiga Toxin; cell reporter, cycloheximide protein synthesis inhibition counterscreen; max response, %; 300,000 tested, 12% active; in the data active = max response mostly above about 13%, no sharp cut-off; inactive = mostly below about 14%; also: read at 38.3 µM for the half of the compounds with a filed dose
Shiga inhibitor – A qHTS for Small Molecule Inhibitors of Shiga Toxin. Vero cells, Shiga toxin protein synthesis inhibition reporter. 290,000 tested, 9.2% active. AID 2315, 2010. inhibition, % at 38.7 µM; in the data active = inhibition mostly above about 28%, no sharp cut-off; inactive = mostly below about 43%
SARS PLP yeast – qHTS of Yeast-based Assay for SARS-CoV PLP. S. cerevisiae expressing SARS-CoV PLpro, growth rescue. Potency, µM (highest dose often 32.9 µM), actives largely listed as activators. 330,000 tested, 0.19% active; calls by dose curve; also: nearly all actives have a fitted effect of over 55% in size
Numbers stand for hits; . = inactive; ? = inconclusive; / = no result given; + = active, no number; [ ] = another dose, or the depositor's remark. The entries come from a sample that favours hits as a whole. Unless noted, calls follow the shape of the dose curve; as a rule, active = well fitted curve in the direction sought with a large enough effect; inconclusive = small, poorly fitted or top-dose-only effect, or another doubt; inactive = no such curve, though single readings can be large; an effect the other way counts as inactive or inconclusive.

SMILES	AMA1-RON2 inh	AmpC inh no detg	AmpC inh detg	CHX counter	Shiga inhibitor	SARS PLP yeast
CC1CCCN(C(C(=O)Nc2ccc3c(c2)OCO3)c2ccccc2)C1 (centres undefined)	.	.	?	.	.	.
CCOc1cc(NC(=S)Nc2cccc(OC)c2)c(OCC)cc1NC(=O)c1ccc(C)cc1	.	.	.	.	.	.
COc1cccc(-c2noc(CCCC(=O)NC3CCCC3)n2)c1	.	.	?	14.8	.	.
O=[N+]([O-])c1ccc(-c2csc(N3CCCCCC3)n2)cc1	.	.	.	17	.	.
COCCNC(=O)c1nn2c(C(F)(F)F)cc(-c3ccccc3)nc2c1Br	.	/	/	/	/	/
CC(C)(C)N=C1NC(=NC(C)(C)C)c2ccccc21	.	.	.	.	.	.
Cc1ccc(C(=S)NCS(=O)(=O)c2ccc(C)cc2)cc1	.	.	.	19.1	.	.
CC(=O)OCC1=C(C(=O)O)N2C(=O)C(NC(=O)c3ccc(COc4ccc(Cl)cc4)o3)C2SC1 (centres undefined)	.	.	.	.	.	.
O=Cc1c(OCc2ccccc2)ccc2ccccc12	.	.	.	46.9	77.9	.
CSc1ccccc1NC(=O)C1C2CCC(C2)C1C(=O)O (centres undefined)	.	.	.	.	.	.
Cc1nc2ccccc2nc1N/N=C/c1ccc(O)cc1	.	.	.	40	53	.
CC(C)c1nn2c(=O)cc(COc3cccc(NC(=O)c4ccco4)c3)nc2s1	.	.	.	.	.	.
Cc1cc(O)ccc1Nc1nc(-c2cccs2)cs1	.	.	.	35.8	69.2	.
Cc1ccccc1NC(=O)c1ccc(NC(=O)N2CCSc3ncccc32)cc1	/	/	.	/	/	/
COc1ccccc1NC(=O)c1ccc(NC(=O)c2nc3nccc(C)n3n2)cc1	.	.	.	/	/	.
COc1ccc(/C=C(\C#N)C(=O)OCC(=O)Nc2ccc(-c3nc4ccc(C)cc4s3)cc2)cc1	.	.	.	28	123	.
CN(C(=O)c1cc2c(=O)n3ccccc3nc2n1C)C1CCCCC1	.	.	.	62	105	.
Cc1cccc(N2CC(C(=O)Nc3nnc(SCCC4OCCO4)s3)CC2=O)c1 (centres undefined)	.	.	.	.	.	?
COc1ccccc1-c1cc(C(=O)Nc2sc3c(c2C#N)CCCC3)no1	/	/	.	/	/	/
CCc1nc2oc3ccc(C)cc3c(=O)c2cc1C(=O)OC	.	.	.	24	30	.
CN1CCN(NC(=O)c2ccc(F)cc2)CC1	.	.	?	.	.	.
CCCCOc1ccc(-c2ncc(Cl)cn2)cc1	.	.	.	17.4	35.2	.
CC(=O)c1cccc(OCCCOc2cccc3cccnc23)c1	.	.	?	18.6	.	.
Nc1ccc2nc(SCc3ccccc3F)sc2c1	.	.	.	70.8	87.3	.
CC(=O)/C=C(\C)Nc1ccc(-c2cnc(-c3ccccc3)o2)cc1	.	.	.	82.7	130.0	?
SMILES	AMA1-RON2 inh	AmpC inh no detg	AmpC inh detg	CHX counter	Shiga inhibitor	SARS PLP yeast
O=C(O)c1cccnc1SCC(=O)N1CCCc2ccccc21	.	.	.	46.8	98.6	.
CC(C)C(=O)Nc1ccc(C(=O)NNC(=O)CCc2ccccc2)cc1	.	.	.	.	.	.
CN1CCN(C(=O)c2ccc3c(=O)n(CCc4ccccc4)c(=S)[nH]c3c2)CC1	.	/	/	/	/	/
CCCOc1cccc(-c2cc(C(=O)N/N=C/c3cccnc3)c3ccccc3n2)c1	.	.	.	29.9	76.2	.
Cc1ccc(NC(=O)CSc2nnc(Cc3ccccc3)o2)c(C)c1	.	.	?	.	.	.
COc1ccc(-c2nnc(SCC(=O)c3ccc(O)cc3O)o2)cc1	.	.	.	.	32.9	.
CCCc1nc2ccccc2n1C(CC)C(=O)NC(C)(C)C (centres undefined)	.	/	/	/	/	/
NNC(=O)c1ccc(COc2ccc([N+](=O)[O-])cc2)o1	.	.	.	.	.	.
CC(C)(C)C(=O)/C(C#N)=C/c1cccs1	.	.	.	.	.	.
CN1CCN(C(=O)COc2ccc(S(=O)(=O)Nc3ccc(Cl)cc3)cc2)CC1	.	/	/	/	/	/
COc1ccc(Nc2cc(C)c3c(O)cccc3n2)cc1	.	.	.	32	.	.
C/C(CC(=O)Nc1cccc2c1CCCC2)=N\NC(=O)c1cccc2ccccc12	.	.	?	.	.	.
COCCNC(=O)c1cc(-c2cccs2)on1	.	6.3µM	?	34	101	.
CC(C)NC(=O)C1CCN(C(=O)N(C)C)CC1	.	.	.	.	.	.
Cc1ccc(-c2ccc(CN3C(C(C)C)C(=O)N(Cc4cn(Cc5ccco5)nn4)CCS3(=O)=O)cc2)cc1 (centres undefined)	.	/	/	/	/	/
Cc1[nH]c2ccccc2c1N=Nc1ccccc1F	.	.	.	24	53	.
Cc1ccccc1C(=O)Nc1nnc(SCC(=O)NCc2ccco2)s1	.	.	.	21	72	.
CCCNC(=O)c1cc2ccccc2c(=O)o1	.	.	?	20.6	56.7	.
O=C(CCNC(=O)c1ccccc1)OCC(=O)c1ccccc1	.	.	.	.	.	.
O=C(NC1CCCCCC1)c1ccc(OCC2CCCO2)cc1 (centres undefined)	.	.	.	24	59	.
Cc1cccc(OCCOc2ccccc2C=C(C#N)C#N)c1	.	.	.	19	.	.
OC(c1ccccc1)(c1ccccc1)C1CCN(C(=S)NCCc2ccccc2)CC1	.	.	.	.	.	.
COc1cccc(-c2cc(C(=O)N3CCN(c4ncccn4)CC3)c3ccccc3n2)c1	.	.	?	19	59	.
O=C(O/N=C1\CCS(=O)(=O)c2sccc21)c1ccccc1	.	.	.	.	.	.
Nc1ccn([C@@H]2O[C@H](C(=O)NCC(F)(F)F)[C@@H](O)[C@H]2O)c(=O)n1	.	/	/	/	/	/
S=C1NC2(CCCCC2)Cc2ccccc21	.	.	?	.	.	.
O=[N+]([O-])c1cc(S(=O)(=O)N2CCCC2)ccc1OCc1ccccc1	.	.	.	28.3	.	.
CCOc1cc(/C=N/NC(=O)c2ccccn2)ccc1OC(=O)c1cccs1	.	.	.	28	43	?
